Data: PubChem BioAssay (NCI)
The panel holds about 79,000 compounds, 15% with a hit somewhere; the sample as a whole holds those more often. A number with no mark means an inactive call. The source made the active and inactive calls. Cut-off read from the data, not from the text of the source: active = growth inhibition above about 70%; inactive = the rest. Where a SMILES comes first, the peptide text is derived from it. [ ]: non-standard residue; d: D form. Phe(4-Cl) = N[CH](Cc1ccc(Cl)cc1)C(=O)O; 3Pal = N[CH](Cc1cccnc1)C(=O)O

Legend:
[1] = NCI Yeast Anticancer Drug Screen. Data for the rad50 strain (AID 155);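 note: 0% = growth of vehicle-only cultures of the same strain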; settings: S. cerevisiae rad50 strain growth inhibition, stronger effect = higher value
Procedure, shortened: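 Compounds were tested on a yeast strain with an engineered DNA damage repair alteration; the reported value is growth inhibition normalised to vehicle treatment.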

[2] = NCI Yeast Anticancer Drug Screen. Data for the mec2-1 strain (AID 157); settings: S. cerevisiae mec2-1 strain, stronger effect = higher value
Procedure, shortened: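 Vehicle-treated cultures served as reference for growth inhibition of compound-exposed mec2-1 yeast.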

[3] = NCI Yeast Anticancer Drug Screen. Data for the sgs1 mgt1 strain (AID 161);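 note: 0% = growth of cultures given vehicle only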; settings: S. cerevisiae sgs1 mgt1 strain, stronger effect = higher value
Procedure, shortened: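 Genetically altered yeast, compound exposure, growth inhibition relative to vehicle.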

[4] = NCI Yeast Anticancer Drug Screen. Data for the cln2 rad14 strain (AID 165);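 note: 0% = growth equal to vehicle treated cultures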; settings: S. cerevisiae cln2 rad14 strain, stronger effect = higher value
Procedure, shortened: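 Each compound was tested on cln2 rad14 yeast. Inhibition of growth was calculated against vehicle-exposed controls.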

[5] = NCI Yeast Anticancer Drug Screen. Data for the bub3 strain (AID 167); settings: S. cerevisiae bub3 mutant strain, stronger effect = higher value
Procedure, shortened: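 Growth of a checkpoint-deficient yeast mutant is measured after compound exposure. Values represent inhibition relative to vehicle.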

[6] = NCI Yeast Anticancer Drug Screen. Data for the mlh1 rad18 strain (AID 175); settings: S. cerevisiae mlh1 rad18 strain growth inhibition, stronger effect = higher value
Procedure, shortened: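 Vehicle-treated cultures served as the reference for growth inhibition in a yeast strain carrying DNA damage repair alterations exposed to each compound.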

[7] = at 5.0 µM (retest, dose inferred, filed as 0.5)
[8] = at 50.0 µM (retest, dose inferred, filed as 5.0)

| Compound | growth inhibition [1, 7] | growth inhibition [1, 8] | growth inhibition ([1]; at 50.0 µM) | growth inhibition [2, 7] | growth inhibition [2, 8] | growth inhibition ([2]; at 50.0 µM) | growth inhibition [3, 7] | growth inhibition [3, 8] | growth inhibition ([3]; at 50.0 µM) | growth inhibition [4, 7] | growth inhibition [4, 8] | growth inhibition ([4]; at 50.0 µM) | growth inhibition [5, 7] | growth inhibition [5, 8] | growth inhibition ([5]; at 50.0 µM) | growth inhibition [6, 7] | growth inhibition [6, 8] | growth inhibition ([6]; at 50.0 µM) |
| --- | --- | --- | --- | --- | --- | --- | --- | --- | --- | --- | --- | --- | --- | --- | --- | --- | --- | --- |
| CN(C)C(=S)Oc1ccc(C(C)(C)C)cc1 | -156% | -68% | 50.9% | -53% | -59% | -14.4% | -65% | -47% | 40.5% | -72% | -68% | -34.7% | -65% | -27% | 60.4% | -129% | -123% | 29.1% |
| C=C1CC(COc2ccc3c(C)cc(=O)oc3c2)(c2ccccc2)OC1=O (configuration not stated) | 32% | 8% | 36% | -6% | 17% | 27% | 17% | 32% | 59.6% | -20% | -6% | 32% | 32% | 30% | 30.2% | -10% | 22% | 41.6% |
| COc1ccc2nccc(C(=O)CBr)c2c1 | 24% | 23% | 92% (active) | 32% | -5% | 93% (active) | 61% | 20% | 97.4% (active) | -1% | 10% | 31.3% | 13% | 34% | 97.2% (active) | 31% | 37% | 96.6% (active) |
| S=c1c2ccccc2[nH]c2ccccc12 | -3% | 86% (active) | 89.2% (active) | -6% | 62% | 63% | -2% | 83% (active) | 60.6% | -7% | 46% | 75.3% (active) | 8% | 33% | 88.8% (active) | -5% | 88% (active) | 85.5% (active) |
| COC(=O)Cc1nc2ccccc2s1 | 1% | 99% (active) | 99.2% (active) | -9% | 100% (active) | 99.5% (active) | 11% | 92% (active) | 99.3% (active) | 13% | 96% (active) | 97.3% (active) | -10% | 100% (active) | 98.5% (active) | -2% | 76% (active) | 99% (active) |
| COc1ccc(/C=C/c2ccc3ccccc3n2)cc1OC | 3% | 97% (active) | 93.8% (active) | 8% | 98% (active) | 97% (active) | 3% | 93% (active) | 97.5% (active) | 1% | 96% (active) | 83.6% (active) | 10% | 98% (active) | 95.3% (active) | -1% | 97% (active) | 95.7% (active) |
| COC(=O)c1nc(N)nc(C(=O)OC)c1C(=O)c1ccccc1 | 0% | 21% | -32.9% | 22% | -5% | -13.3% | 30% | 20% | -29.4% | -13% | 1% | 42.7% | -3% | 0% | -24.6% | -2% | -5% | 0% |
| N[C@@H]1CCCC[C@@H]1N.O=C([O-])CN(CP(=O)([O-])[O-])CP(=O)([O-])[O-].[Pt+2] | -1% | 89% (active) | 99.5% (active) | 6% | 75% (active) | 99.7% (active) | 8% | 88% (active) | 99.5% (active) | 3% | 67% | 98.3% (active) | 5% | 89% (active) | 99.3% (active) | -1% | 77% (active) | 99.5% (active) |
| CN1c2ccccc2S(=O)(=O)n2c(CCc3ccccc3)nnc21 | 1% | 10% | 14.3% | 5% | 13% | -3% | 10% | 10% | -6.9% | 17% | 14% | 9.85% | 9% | 15% | -10.7% | 10% | 17% | 32.5% |
| CC1=C(Br)S(=O)(=O)N(c2ccccc2)C(CBr)=C1Br | 57% | 95% (active) | 19.8% | 41% | 97% (active) | 18.1% | 81% (active) | 99% (active) | 16.9% | 26% | 95% (active) | 5.05% | 53% | 96% (active) | 27.7% | 70% (active) | 93% (active) | 50.1% |
| CC(=O)NC(Cc1ccc(Cl)cc1)C(=O)NC(Cc1ccc(Cl)cc1)C(=O)NC(Cc1cccnc1)C(=O)NC(CO)C(=O)NC(Cc1ccc(O)cc1)C(=O)NC(CCCN=C(N)N)C(=O)NC(CC(C)C)C(=O)NC(CCCN=C(N)N)C(=O)N1CCCC1C(=O)NC(C)C(=O)O (configuration not stated) (Ac-[Phe(4-Cl)][Phe(4-Cl)][3Pal]SYRLRPA-OH; configuration not given here) | -20% | -8% | 18.1% | -9% | -16% | 17.9% | -14% | 0% | 5.15% | -18% | -7% | 9.9% | -4% | 8% | 16.7% | 29% | -22% | 53.4% |
| COc1cc(F)ccn1 | 2% | 0% | -4.75% | 5% | 4% | -11.4% | 2% | 2% | -12.5% | 1% | 4% | 12.8% | -2% | -4% | 46% | -4% | -3% | -18.2% |
| C[C@]12C[C@H](c3ccccc3)Nc3ccccc3N1C(c1ccccc1)=NO2 | 0% | 83% (active) | 64.5% | -13% | 80% (active) | 59.7% | 21% | 80% (active) | 81.5% (active) | 9% | 74% (active) | 54.4% | 6% | 87% (active) | 67.4% | -8% | 88% (active) | 71% (active) |
| CCN(c1ccc(C=O)cc1)c1ccc([N+](=O)[O-])cc1[N+](=O)[O-] | 3% | 33% | 50.5% | -1% | 30% | 26.2% | 3% | 70% (active) | 74% (active) | 1% | 11% | 18.2% | 2% | 23% | 7.85% | 8% | 59% | 38.7% |
| Cc1ccc(NN)cc1 | 23% | 97% (active) | 83.8% (active) | 0% | 69% | 40.7% | 26% | 46% | 70.3% (active) | 4% | 75% (active) | 21.1% | 3% | 96% (active) | 52.6% | 11% | 94% (active) | 80.5% (active) |
| O=C(O)CSc1cc2c3ccccc3sc2c2ccccc12 | 16% | 96% (active) | 96.3% (active) | 14% | 97% (active) | 97.8% (active) | 11% | 97% (active) | 98.5% (active) | 4% | 96% (active) | 93.8% (active) | 8% | 94% (active) | 79.7% (active) | 12% | 97% (active) | 98.1% (active) |
| O=C(NNc1ccccc1)c1ccc([N+](=O)[O-])cc1 | 31% | 95% (active) | 99% (active) | 10% | 96% (active) | 99.2% (active) | 34% | 97% (active) | 99% (active) | 20% | 96% (active) | 92% (active) | 25% | 96% (active) | 99.6% (active) | 32% | 97% (active) | 98.7% (active) |
| CC(C)CC(CC(C)C)NCC(C)OC(=O)C(c1ccccc1)c1ccccc1 (configuration not stated) | -1% | 94% (active) | 29.2% | -8% | 78% (active) | 50.3% | -3% | 97% (active) | 84.8% (active) | -3% | 73% (active) | 20.9% | -9% | 93% (active) | 68.2% | 18% | 96% (active) | 95.2% (active) |
| CCCCCCCCCCCCOCC[N+](CCO)(CCO)Cc1ccccc1 | 99% (active) | 99% (active) | 99.3% (active) | 100% (active) | 99% (active) | 99.5% (active) | 99% (active) | 99% (active) | 99.2% (active) | 97% (active) | 99% (active) | 98.4% (active) | 97% (active) | 99% (active) | 99% (active) | 98% (active) | 99% (active) | 99.3% (active) |
